High-throughput results from PubChem.
SMN2 splice up = increases expression of the SMN2 splice variant; HEK293 SMN2-luciferase splicing reporter, luminescence, 30-36 h; Potency, µM (top dose mostly 46.1 µM), for inactives: top-dose activity change, positive = activation, usual class: activators; hit rate 2.8% among 210,000; also: % of control where 0% means no effect; nearly all actives have a fitted effect of over 55% in size
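HEK293 cells carry an SMN2 minigene-luciferase reporter in which exon 7 inclusion puts luciferase in frame. Cells were seeded at 2000 cells/well, attached for 10-12 hours, then exposed to compounds for 30-36 hours at 37C before ONE-Glo luminescence.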
NPC1 promoter act = NPC1 promoter activation | Huh7 NPC1 promoter luciferase reporter, 24 h | Potency, µM (top dose mostly 9.22 µM), for inactives: at the top dose activation, most hits filed as activators | hit rate 2.4% among 320,000; also: % of control where 0% means no effect; nearly all actives have a fitted effect of over 60% in size
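Huh7 reporter cells (NPC1 promoter driving luciferase) are dosed with compound for 24 h at 37 °C, 5% CO2; luciferase detection reagent is then added and luminescence measured after 10 min at ambient temperature.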
FLuc counter = counter-screen for miR-21 project: firefly luciferase inhibitors or activators; AID 588342; P08659; purified FLuc, Km substrates, luminescence inhibition; hit rate 6.9% among 360,000; Potency, µM (highest dose often 57.5 µM), inactives show top-dose activity change, negative = inhibition, usual class: inhibitors;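 also: plate controls were vehicle for no effect and reference inhibitor for full effect; nearly all actives have a fitted effect of over 55% in size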
Target sequence (P08659 whole entry, looked up): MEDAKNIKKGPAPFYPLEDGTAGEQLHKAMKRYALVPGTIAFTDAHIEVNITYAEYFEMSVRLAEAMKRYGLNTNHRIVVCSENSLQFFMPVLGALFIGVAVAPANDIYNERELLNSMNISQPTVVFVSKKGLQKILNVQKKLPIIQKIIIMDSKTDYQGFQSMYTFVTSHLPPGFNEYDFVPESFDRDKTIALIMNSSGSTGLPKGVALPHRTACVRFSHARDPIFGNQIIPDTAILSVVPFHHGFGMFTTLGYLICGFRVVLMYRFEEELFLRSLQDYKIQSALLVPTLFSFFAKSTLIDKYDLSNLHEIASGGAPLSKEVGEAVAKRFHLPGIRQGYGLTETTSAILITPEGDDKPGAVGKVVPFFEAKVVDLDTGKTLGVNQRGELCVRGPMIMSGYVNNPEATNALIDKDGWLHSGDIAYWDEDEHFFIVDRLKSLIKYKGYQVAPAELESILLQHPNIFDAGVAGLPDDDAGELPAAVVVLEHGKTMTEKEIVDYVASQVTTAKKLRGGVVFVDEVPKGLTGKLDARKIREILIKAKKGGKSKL
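Purified P. pyralis luciferase, 10 nM final, with Km-level 10 uM D-luciferin and 10 uM ATP in 50 mM Tris acetate pH 7.5, 10 mM Mg acetate, 0.01% Tween-20, 0.05% BSA; 6-point qHTS titration about 60 µM downward; luminescence read.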
Rab9 promoter act = activates the Rab9 promoter. Huh7 Rab9 promoter-luciferase reporter, luminescence, 24 h. Potency, µM (titrated, usually from 9.22 µM), without a hit: at the highest dose activation, negative = inhibition, actives largely listed as activators. AID 485297. hit rate 2.8% among 320,000; also: % of control where 0% means no effect; nearly all actives have a fitted effect of over 60% in size
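Luminescence read-out: Huh7 cells stably expressing Rab9-luciferase, treated 24 h with compound at 37 °C, then lysed with luciferase reagent for 10 min at ambient before reading.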
ELG1 DNA repair = ELG1-dependent DNA repair inhibition | Potency, µM (titrated, usually from 46.1 µM), without a hit: at the top dose activity change, negative = inhibition, usual class: inhibitors | HEK293T ELG1-luciferase reporter, luminescence, 16 h; DNA damage induced by 5-fluorouridine | hit rate 2.3% among 330,000; also: % is scaled to controls: 0 for no effect and ±100 for the full control effect; nearly all actives have a fitted effect of over 55% in size
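Step one: seed 2,000 cells per well. Step two: pin-transfer compound or DMSO alongside 5-fluorouridine. Step three: incubate 16 hr, 37 °C, 5% CO2. Step four: add ONE-Glo, wait 30 min, read luminescence.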
ELG1 genotoxic = inducers of genotoxicity in HEK293T ELG1-luciferase cells. HEK293T ELG1-luciferase reporter, luminescence, 16 h. Potency, µM (series often up to 46 µM), without a hit: at the top dose activity change, positive = activation, hits mostly activators. hit rate 1.3% among 330,000; also: % of control where 0% means no effect; nearly all actives have a fitted effect of over 60% in size
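HEK293T cells expressing luciferase-tagged ELG1 were treated with compound or DMSO for 16 hr at 37°C. Luciferase activity was then read after 30 min with ONE-Glo at room temperature; rising signal flags genetic stress.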
Starred values were filed as active, the others as inactive; u = inconclusive; x = not tested or not shown; [ ] = dose if it differs, or a comment. Only some compounds are listed: those with a hit (about 9.4% of all), similar ones and a draw of the others. Calls follow the shape of the dose curve; as a rule, active = well fitted curve in the direction sought with a large enough effect; inconclusive = small, poorly fitted or top-dose-only effect, or another doubt; inactive = no such curve, though single readings can be large; an effect the other way counts as inactive or inconclusive. Potency is read from the fitted curve at half-maximal effect.

SMILES	SMN2 splice up	NPC1 promoter act	FLuc counter	Rab9 promoter act	ELG1 DNA repair	ELG1 genotoxic
Cc1ccccc1-c1ccc(C(=O)NCc2ccccc2)o1	16.5%	8.6%	26.9µM*	5.3%	u	11.2%
O=C(CCc1nnc2n(Cc3ccc(F)cc3)c(=O)c3ccccc3n12)N1CCN(c2ccccn2)CC1	x	-4.9%	1.5%	-3.0%	14.6µM*	-2.5%[9.26 µM]
CC(C)Oc1ccc(CNC(=O)CCn2c(=O)c3cccn3c3ccc(F)cc32)cc1	x	x	1.4%	x	x	x
CC(C)Oc1ccc(S(=O)(=O)N2CCOCC2)cc1NC(=O)c1ccc(N2CCCC2=O)cc1	x	-6.0%	4.0%	1.0%	-6.8%	-6.5%
COc1cc(Cl)ccc1OCc1cc(C(=O)NC2CCc3ccccc32)no1 (configuration not stated)	x	-0.1%	2.7%	1.9%	6.9%	4.3%
Cc1ccc(N2CC(NC(=O)C3CCCCC3)CC2=O)cc1C (configuration not stated)	x	x	5.2%	x	x	x
O=C(NCCc1ccc(F)cc1)C(=O)NCC(c1cccs1)S(=O)(=O)c1ccc(F)cc1 (configuration not stated)	x	x	-8.5%	x	x	x
COCCCNC(=O)COc1ccc(Br)cc1Cl	15.8µM*	u	u	u	u	u
COc1cccc(-c2cc(C(=O)Nc3nc4ccccc4s3)c3ccccc3n2)c1	-37.2%	-2.8%	16.9µM*	-4.4%	-15.8%	-4.3%
Brc1ccc(NC2=Nc3ccccc3CC2)cc1	10µM*	3.16µM*	3.79µM*	u	u	17.6%
Cc1cc(NC(c2nnc(-c3ccccc3)o2)c2ccccc2F)ccc1Br (configuration not stated)	x	x	-4.9%	x	x	x
O=C(O)c1ccc(CS(=O)c2cccc(C(F)(F)F)c2)o1 (configuration not stated)	-60.5%	-19.9%	2.0%	-1.4%	10.3µM*	-1.2%
O=C(Nc1nccs1)c1ccccc1Br	x	5.9%	u	27.4%	u	7.4%
COc1ccc(-c2csc3ncnc(Nc4ccc(OC)c(OC)c4)c23)cc1	x	x	3.5%	x	x	x
CCCCN(C(=O)CSc1n[nH]c(-c2ccc(C)cc2)n1)c1c(N)n(CCCC)c(=O)[nH]c1=O	x	-1.3%	8.49µM*	-3.5%	17.9%	u
CCC(=O)Oc1ccc(C(=O)Nc2cccc(C(=O)NCC(C)C)c2)cc1	x	-4.3%	13.5µM*	-9.2%	-8.7%	-1.3%
CC(C)c1c(C(=O)N/N=C/c2ccc(C(F)(F)F)cc2)nnn1-c1nonc1N	x	-0.3%	16.9µM*	-4.2%	-30.4%	6.2%
CCOc1ccc(C(=O)NCC(=O)OCc2c(F)cccc2Cl)cc1OCC	-3.4%	0.2%	0.8%	1.2%	-8.1%	0.4%
CCC(C)NC(=O)Cn1c(=O)n(-c2ccc(OC)c(OC)c2)c(=O)c2ccccc21 (configuration not stated)	-0.4%	x	-1.8%	x	x	x
Cc1ccc(NC(=O)CSc2nc(NS(=O)(=O)c3ccccc3)cc(=O)[nH]2)cc1	-12.3%	0.2%	-2.9%	0.4%	u	2.2%
COc1ccc(N2Cc3ccccc3C2)cc1Cl	u	18.6%	u	u	u	20.6µM*
COCCCn1c(C(=O)NCCN2CCOCC2)cc2c(=O)n3cccc(C)c3nc21	x	1.2%	1.0%	13.3%	-15.5%	-5.6%
CCc1ccc(NC(=O)c2cc3nc(-c4ccc(C)cc4)cc(C(F)(F)F)n3n2)cc1	6.5%	x	0.7%	x	x	x
CCOC(=O)c1sc(NC(=O)c2ccc(S(=O)(=O)N(C)C)cc2)cc1C	-19.5%	-10.2%	-26.3%	-6.4%	16.4µM*	-20.4%
COc1cc(/C=N/Nc2ncc(C(F)(F)F)cc2Cl)cc(OC)c1OC	8.1%	-5.4%	-1.3%	-3.0%	u	-5.4%
SMILES	SMN2 splice up	NPC1 promoter act	FLuc counter	Rab9 promoter act	ELG1 DNA repair	ELG1 genotoxic
COc1cccc(C(=O)NC(=S)Nc2ccc(N(C)C)cc2)c1	11.2µM*	u	12µM*	3.55µM*	u	u
COc1ccc(/C=N\NC(=O)/C(=C\Nc2nccc(C)n2)NC(=O)c2ccccc2)cc1	-7.2%	0.0%	15.1µM*	-0.2%	-2.5%	-0.3%
Cc1cc(C(=O)COC(=O)c2cccc(S(=O)(=O)N(C)C)c2)c(C)n1CC1CCCO1 (configuration not stated)	x	u	0.953µM*	3.55µM*	u	10.1%
O=C(CSc1nnc(-c2ccco2)o1)N1CCCCC1	x	u	u	3.16µM*	u	18.7%
Cc1cccc(NC(=O)C2CCN(c3nnc(-n4c(C)ccc4C)s3)CC2)c1C	7.0%	x	-3.6%	x	x	x
CCOC(=O)c1sc(N(Cc2ccccc2)C(=O)COC(=O)c2ccccc2O)nc1C	6.0%	7.2%	u	0.8%	23.2%	u
CCCCC(=O)N1CCc2cc(OC)c(OC)cc2C1COc1ccc(C(=O)OCC)cc1 (configuration not stated)	x	x	2.1%	x	x	x
CCN1CCN(Cc2ccc(NC(=O)Nc3cccs3)cc2)CC1	u	1µM*	4.78µM*	3.98µM*	u	u
COc1cccc(-c2nccc(-n3ccnc3)n2)c1	12.6µM*	x	x	x	x	x
COc1ccc2c(c1)c(=O)oc1c(C)c(OCc3ccc(C(=O)O)cc3)ccc12	x	-4.7%	23.9µM*	6.8%	10.4%	2.7%
COC(=O)c1ccc(N2NC(=O)/C(=C/c3ccc(-c4ccc(Cl)c(C(=O)O)c4)o3)C2=O)cc1	11.1%	0.1%	10.7µM*	0.2%	-1.8%	2.1%
Cc1cccc(NC(=O)Cc2c(F)cccc2Cl)n1	x	2.51µM*	15.1µM*	3.16µM*	u	u
OCc1ccc(O)c2ncccc12	-50.3%	-38.0%	1.4%	-30.6%	u	-12.6%
COc1ccc(SCCN2CC[C@@H](C)CCC2=O)cc1	x	15.2%	u	17.9%	u	6.9%
Cc1ccccc1C(=O)Nc1cccc(C(=O)N/N=C/c2cc(Cl)cc([N+](=O)[O-])c2O)c1	x	0.9%	21.3µM*	0.9%	u	13.7%
O=C(Nc1ccccc1)N1CC=C(c2ccccc2)CC1	12.6µM*	2.24µM*	4.78µM*	1.58µM*	u	2.59µM*
Cc1cc(C(=O)Nc2nc3c(s2)CCCC3)cs1	u	u	0.601µM*	1µM*	u	u
COC(=O)c1ccccc1NC(=S)N(Cc1ccc2c(c1)OCO2)Cc1cc2ccc(OC)cc2[nH]c1=O	-30.0%	-5.0%	1.1%	-5.3%	7.31µM*	-9.5%
